The whole screen tested about 5,500 compounds, of which about 2,000 (36%) were called active. Not shown: some 18% with an inconclusive outcome. No stated cut-off is given here; in the data, active means normalized growth mostly below about 0.91 (no sharp cut-off); inconclusive means no clear call, values can overlap the other calls; inactive means mostly above about 0.92. The list shows a part of the results.
Experiment: chemical genetic growth profiling, strain panel (AID 1159580);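 further: tested at 20 µM; growth read once vehicle control cultures reached saturation at 30 °C; 1 = growth at the plate median or of vehicle wells; lower values mean less growth of the strain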
Details: S. cerevisiae deletion strains, growth OD

Measured: normalized growth

C[C@@H]1OC(O[C@H]2C(O[C@H]3CC[C@@]4(C)C(CC[C@]5(C)C4CC=C4C6CC(C)(C)CC[C@]6(C(=O)O)CC[C@]45C)[C@]3(C)CO)OC[C@H](O)[C@@H]2O)[C@H](O)[C@H](O)[C@H]1O (stereo not given in full)
active: locus YAL021C, strain ccr4, active compounds read low 0.0607 | locus YAL026C, strain drs2, active compounds read low 0.0592 | locus YAL030W, strain snc1, active compounds read low 0.0552 | locus YBL061C, strain skt5, active compounds read low 0.058 | locus YBR009C, strain hhf1, active compounds read low 0.061 | locus YBR021W, strain FUR4, active compounds read low 0.267 | locus YBR023C, strain chs3, active compounds read low 0.0603 | locus YBR171W, strain sec66, active compounds read low 0.0767 | locus YBR229C, strain ROT2, active compounds read low 0.32 | locus YBR231C, strain swc5, active compounds read low 0.0595 | locus YBR279W, strain paf1, active compounds read low 0.0577 | locus YCL011C, strain gbp2, active compounds read low 0.0544 | locus YCL016C, strain dcc1, active compounds read low 0.0589 | locus YCL029C, strain bik1, active compounds read low 0.0636 | locus YCL061C, strain MRC1, active compounds read low 0.0604 | locus YCL069W, strain vba3, active compounds read low 0.0603 | locus YCR088W, strain abp1, active compounds read low 0.059 | locus YDL005C, strain med2, active compounds read low 0.0706 | locus YDL035C, strain GPR1, active compounds read low 0.483 | locus YDL040C, strain nat1, active compounds read low 0.0557 | locus YDL074C, strain BRE1, active compounds read low 0.269 | locus YDL101C, strain DUN1, active compounds read low 0.44 | locus YDL185W, strain tfp1, active compounds read low 0.0554 | locus YDL192W, strain arf1, active compounds read low 0.0745 | locus YDR001C, strain nth1, active compounds read low 0.0586 | locus YDR069C, strain doa4, active compounds read low 0.0606 | locus YDR101C, strain arx1, active compounds read low 0.0695 | locus YDR137W, strain rgp1, active compounds read low 0.0801 | locus YDR159W, strain sac3, active compounds read low 0.0844 | locus YDR162C, strain NBP2, active compounds read low 0.299 | locus YDR195W, strain ref2 0.105 | locus YDR297W, strain sur2, active compounds read low 0.0548 | locus YDR318W, strain mcm21, active compounds read low 0.0705 | locus YDR334W, strain swr1, active compounds read low 0.0629 | locus YDR335W, strain msn5, active compounds read low 0.0601 | locus YDR388W, active compounds read low 0.0545 | locus YDR392W, strain spt3, active compounds read low 0.0915 | locus YDR502C, strain sam2, active compounds read low 0.0793 | locus YEL003W, strain gim4, active compounds read low 0.0528 | locus YEL037C, strain rad23, active compounds read low 0.0576 | locus YEL061C, strain CIN8 (second series), active compounds read low 0.0604 | locus YEL061C, strain CIN8, active compounds read low 0.447 | locus YER015W, strain faa2, active compounds read low 0.059 | locus YER016W, strain bim1, active compounds read low 0.059 | locus YER110C, active compounds read low 0.0996 | locus YER111C, strain swi4, active compounds read low 0.0703 | locus YER155C, strain BEM2 (second series), active compounds read low 0.0853 | locus YER155C, strain BEM2, active compounds read low 0.124 | locus YER167W, strain BCK2, active compounds read low 0.24 | locus YFR010W, strain ubp6, active compounds read low 0.0632 | locus YGL078C, strain dbp3, active compounds read low 0.056 | locus YGL086W, strain mad1, active compounds read low 0.0905 | locus YGL167C, strain pmr1, active compounds read low 0.0718 | locus YGL173C, strain kem1, active compounds read low 0.0643 | locus YGL227W, strain vid30, active compounds read low 0.0617 | locus YGL240W, strain doc1, active compounds read low 0.0707 | locus YGL248W, strain PDE1, active compounds read low 0.422 | locus YGL253W, strain hxk2, active compounds read low 0.053 | locus YGR078C, strain PAC10, active compounds read low 0.325 | locus YGR135W, strain pre9, active compounds read low 0.136 | locus YGR252W, strain gcn5, active compounds read low 0.157 | locus YHR013C, strain ard1, active compounds read low 0.114 | locus YHR027C, strain rpn1, active compounds read low 0.0611 | locus YHR030C, strain SLT2, active compounds read low 0.103 | locus YHR079C, strain IRE1 (second series), active compounds read low 0.0576 | locus YHR094C, strain hxt1, active compounds read low 0.0605 | locus YHR129C, strain ARP1, active compounds read low 0.202 | locus YHR142W, strain chs7, active compounds read low 0.0688 | locus YHR200W, strain rpn10, active compounds read low 0.0676 | locus YIL066C, strain RNR3, active compounds read low 0.457 | locus YIL073C, strain SPO22, active compounds read low 0.285 | locus YIL125W, strain kgd1, active compounds read low 0.0561 | locus YIR030C, strain dcg1, active compounds read low 0.0652 | locus YJL092W, strain hpr5, active compounds read low 0.0579 | locus YJL095W, strain BCK1 (second series), active compounds read low 0.0567 | locus YJL095W, strain BCK1, active compounds read low 0.143 | locus YJL115W, strain asf1, active compounds read low 0.069 | locus YJL129C, strain trk1, active compounds read low 0.0793 | locus YJL134W, strain LCB3, active compounds read low 0.187 | locus YJL154C, strain vps35, active compounds read low 0.0589 | locus YJL164C, strain tpk1, active compounds read low 0.0589 | locus YJL166W, strain qcr8, active compounds read low 0.0599 | locus YJL168C, strain set2, active compounds read low 0.0664 | locus YJL187C, strain SWE1 (second series), active compounds read low 0.48 | locus YJL187C, strain SWE1, active compounds read low 0.0554 | locus YJR043C, strain POL32, active compounds read low 0.42 | locus YKL009W, strain mrt4, active compounds read low 0.0928 | locus YKL068W, active compounds read low 0.0555 | locus YKL085W, strain MDH1 (second series), active compounds read low 0.0602 | locus YKL085W, strain MDH1, active compounds read low 0.0602 | locus YKL160W, strain elf1, active compounds read low 0.0617 | locus YKR001C, strain vps1, active compounds read low 0.0888 | locus YKR026C, strain gcn3, active compounds read low 0.0618 | locus YKR091W, strain srl3, active compounds read low 0.0568 | locus YLL001W, strain dnm1, active compounds read low 0.0585 | locus YLL026W, active compounds read low 0.0562 | locus YLL041C, strain sdh2, active compounds read low 0.0555 | locus YLR027C, strain aat2, active compounds read low 0.0549 | locus YLR039C, strain RIC1, active compounds read low 0.135 | locus YLR058C, strain SHM2, active compounds read low 0.414 | locus YLR102C, strain apc9, active compounds read low 0.0668 | locus YLR221C, strain rsa3, active compounds read low 0.0578 | locus YLR258W, strain gsy2, active compounds read low 0.0581 | locus YLR262C, strain YPT6 (second series), active compounds read low 0.0763 | locus YLR262C, strain YPT6, active compounds read low 0.153 | locus YLR268W, strain sec22, active compounds read low 0.0705 | locus YLR320W, strain mms22, active compounds read low 0.0834 | locus YLR330W, strain CHS5, active compounds read low 0.213 | locus YLR342W, strain FKS1 (second series), active compounds read low 0.286 | locus YLR342W, strain FKS1, active compounds read low 0.0611 | locus YLR357W, strain rsc2, active compounds read low 0.11 | locus YLR370C, strain arc18, active compounds read low 0.0593 | locus YLR371W, strain rom2, active compounds read low 0.0622 | locus YLR384C, strain iki3, active compounds read low 0.0588 | locus YLR418C, strain cdc73, active compounds read low 0.114 | locus YML016C, strain PPZ1, active compounds read low 0.214 | locus YML032C, strain rad52, active compounds read low 0.0701 | locus YML120C, strain ndi1, active compounds read low 0.0572 | locus YML124C, strain tub3, active compounds read low 0.0681 | locus YMR058W, strain fet3, active compounds read low 0.0577 | locus YMR078C, strain ctf18, active compounds read low 0.0754 | locus YMR125W, strain sto1, active compounds read low 0.0713 | locus YMR129W, active compounds read low 0.0556 | locus YMR205C, strain PFK2, active compounds read low 0.0864 | locus YMR223W, strain ubp8, active compounds read low 0.0761 | locus YMR231W, strain pep5, active compounds read low 0.0636 | locus YMR263W, strain SAP30, active compounds read low 0.185 | locus YMR307W, strain GAS1, active compounds read low 0.117 | locus YNL067W, strain RPL9B, active compounds read low 0.471 | locus YNL071W, strain lat1, active compounds read low 0.0594 | locus YNL128W, strain TEP1, active compounds read low 0.401 | locus YNL209W, strain ssb2, active compounds read low 0.0578 | locus YNL233W, strain BNI4, active compounds read low 0.167 | locus YNL248C, strain rpa49, active compounds read low 0.0674 | locus YNL250W, strain rad50, active compounds read low 0.0622 | locus YNL271C, strain bni1, active compounds read low 0.058 | locus YNL298W, strain CLA4, active compounds read low 0.0574 | locus YNL307C, strain MCK1, active compounds read low 0.0651 | locus YNL322C, strain KRE1 (second series), active compounds read low 0.0635 | locus YNR049C, strain mso1, active compounds read low 0.0575 | locus YNR052C, strain pop2, active compounds read low 0.0612 | locus YOL147C, strain pex11, active compounds read low 0.0641 | locus YOR001W, strain rrp6, active compounds read low 0.0642 | locus YOR061W, strain CKA2, active compounds read low 0.723 | locus YOR069W, strain VPS5, active compounds read low 0.193 | locus YOR070C, strain gyp1, active compounds read low 0.0577 | locus YOR080W, strain dia2, active compounds read low 0.0631 | locus YOR083W, strain WHI5, active compounds read low 0.0595 | locus YOR106W, strain vam3, active compounds read low 0.0596 | locus YOR136W, strain idh2, active compounds read low 0.0808 | locus YOR144C, strain elg1, active compounds read low 0.0575 | locus YOR184W, strain ser1, active compounds read low 0.0762 | locus YOR265W, strain rbl2, active compounds read low 0.0556 | locus YOR270C, strain vph1, active compounds read low 0.0934 | locus YOR290C, strain snf2, active compounds read low 0.0761 | locus YOR316C, strain cot1, active compounds read low 0.0649 | locus YPL051W, strain arl3, active compounds read low 0.0588 | locus YPL078C, strain atp4, active compounds read low 0.0628 | locus YPL106C, strain sse1, active compounds read low 0.0896 | locus YPL240C, strain hsp82, active compounds read low 0.0548 | locus YPR119W, strain clb2, active compounds read low 0.0662 | locus YPR141C, strain kar3, active compounds read low 0.0612 | locus YPR163C, strain tif3, active compounds read low 0.0699 | locus YPR167C, strain met16, active compounds read low 0.0649 | strain wtn01, active compounds read low 0.0783
